Compounds with a hit are over-represented: about 5.4% of the library has one in this group of screens.
ALR H2O2 inh = inhibitors of human ALR sulfhydryl oxidase, primary screen, biochemical, H2O2 detection, HRP-luminol luminescence, single point. hit rate 3.8% among 290,000. inhibition, % (test concentration not listed). purified ALR, DTT oxidation;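 active means mean replicate inhibition above about 79%, with every replicate also reaching it, limit read from the data; inconclusive means only one of the two criteria met; inactive means mean below limit and not every replicate reaching it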
aDG glyco act = activators of alpha-DG glycosylation, primary screen, uHTS, Pro5-aDG cells, AlphaScreen; alpha-DG glycosylation AlphaScreen (IIH6); 0% Pro5, 100% B10-LARGE cell signal; activation, % at 10 µM; hit rate 0.22% among 360,000; AID 624168, 2012;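 active means activation of at least 8% versus controls, or a plate z-score of at least 8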;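 further: Pro5 are CHO cells carrying HIG-tagged alpha-DG that lacks glycosylation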
A3G deaminase = APOBEC3G DNA deaminase inhibitors, primary screen, biochemical, fluorescence, single-stranded DNA substrate, uHTS; DNA dC->dU-editing enzyme APOBEC-3G (Homo sapiens), Q9HC16; recombinant A3G, ssDNA deamination FAM/TAMRA fluorescence; inhibition, % at 20 µM; hit rate 0.28% among 330,000;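 active means inhibition of at least 40% at 20 µM, with no more than 30% in the related APOBEC3A deaminase screen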
Target sequence (Q9HC16 whole entry, looked up): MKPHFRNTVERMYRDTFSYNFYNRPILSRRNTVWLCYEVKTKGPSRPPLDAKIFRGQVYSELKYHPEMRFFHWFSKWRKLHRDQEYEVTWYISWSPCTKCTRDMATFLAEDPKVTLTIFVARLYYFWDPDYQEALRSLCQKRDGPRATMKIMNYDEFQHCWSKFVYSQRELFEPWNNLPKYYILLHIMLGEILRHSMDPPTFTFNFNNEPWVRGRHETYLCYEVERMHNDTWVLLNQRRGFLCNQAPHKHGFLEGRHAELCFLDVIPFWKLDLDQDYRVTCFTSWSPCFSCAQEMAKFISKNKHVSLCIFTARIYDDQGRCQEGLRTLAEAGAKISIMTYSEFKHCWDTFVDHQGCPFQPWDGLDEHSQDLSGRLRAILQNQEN
rCAG RNA binder = binders of r(CAG) RNA repeats, primary screen, biochemical, fluorescence | r(CAG) RNA repeat, TO-PRO-1 dye displacement fluorescence | inhibition, % at 3 µM | hit rate 1.3% among 370,000;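 active means inhibition above the plate cutoff, the mean of all test compounds on that plate plus 3 SD, cut at about 35% in these data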;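 further: higher means more dye released from RNA so lower well fluorescence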
PHOSPHO1 block = PubChem AID 1565. recombinant PHOSPHO1, absorbance phosphatase assay. inhibition, % at 13.3 µM. hit rate 1.1% among 290,000; in the data active means inhibition above about 60%
Target sequence (Q8TCT1 whole entry, looked up): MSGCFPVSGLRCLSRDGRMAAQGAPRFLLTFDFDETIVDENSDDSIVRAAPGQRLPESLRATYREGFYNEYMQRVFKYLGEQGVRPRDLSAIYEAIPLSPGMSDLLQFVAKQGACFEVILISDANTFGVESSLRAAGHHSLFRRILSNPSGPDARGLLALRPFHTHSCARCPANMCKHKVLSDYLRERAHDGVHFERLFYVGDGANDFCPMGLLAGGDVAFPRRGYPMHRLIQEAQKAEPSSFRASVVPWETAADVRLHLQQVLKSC
APOBEC3A inh = APOBEC3A ssDNA deaminase inhibitors, primary screen, selectivity assay for APOBEC3G inhibitor project, biochemical, FAM/TAMRA oligo cleavage fluorescence; AID 493011, 2011; inhibition, % at 20 µM; hit rate 0.41% among 330,000; DNA dC->dU-editing enzyme APOBEC-3A (Homo sapiens), P31941; recombinant A3A, FAM/TAMRA ssDNA deamination fluorescence;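 active means at least 40% inhibition at 20 µM here, with at most 30% in a related deaminase screen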
Large screens that a line does not name were inactive.

COc1cccc(N2CCN(C(=O)c3ccc(CS(=O)c4ccc(C)cc4)o3)CC2)c1 (configuration not stated)	none
O=C(CSc1nn(-c2ccc(F)cc2)c(=S)s1)NC(=O)NCc1ccco1	PHOSPHO1 block 83
CC(/C=N/n1c(-c2ccco2)n[nH]c1=S)=C\c1ccccc1	none
COc1cnc(SCc2ccc(Cl)cc2Cl)nc1Cl	ALR H2O2 inh 98.1
Cc1sc2nc(CSC(C)C(=O)Nc3ccc(C(N)=O)cc3)[nH]c(=O)c2c1C (configuration not stated)	ALR H2O2 inh 99.6 (no result: PHOSPHO1 block)
O=C1c2ccccc2C(=O)N1/N=C/c1ccc(O)c(O)c1	ALR H2O2 inh 98.7
CCOC(=O)Cn1cc(CN2C(C(=O)OC)CN(Cc3ccc(Cl)cc3)CCS2(=O)=O)nn1 (configuration not stated)	none (no result: ALR H2O2 inh, aDG glyco act, A3G deaminase, PHOSPHO1 block, APOBEC3A inh)
Cc1nc(N=Nc2ccc(O)cc2)n[nH]1	ALR H2O2 inh 94.1
CN(C)c1ccc(/C=C/c2cc[n+]([O-])cc2)cc1	ALR H2O2 inh 99 (no result: aDG glyco act, rCAG RNA binder)
COc1ccccc1Cc1c(-c2ccccc2)nc2ccc(Br)cn12	none (no result: ALR H2O2 inh, A3G deaminase, PHOSPHO1 block, APOBEC3A inh)
N#C/C(=C\c1cccnc1)C(=O)Nc1cccc(Cl)c1	ALR H2O2 inh 88
COc1cc(/C=C2\SC(=S)N(NC(=O)c3ccc(O)cc3)C2=O)ccc1O	ALR H2O2 inh 99 (no result: PHOSPHO1 block)
C=CCn1c(=O)/c(=C/c2ccc(C)o2)s/c1=C(/C#N)C(=O)c1ccccc1	PHOSPHO1 block 83
O=C(OC12CCCN(C1)/C(=C/c1cccnc1)C2)C1CCCCC1 (configuration not stated)	none (no result: ALR H2O2 inh, aDG glyco act, A3G deaminase, PHOSPHO1 block, APOBEC3A inh)
O=[N+]([O-])c1ccc2c(c1)C=C1CCCCC1(N1CCCC1)O2 (configuration not stated)	ALR H2O2 inh 92
CCOc1cc(/C=N/NC(=O)C(OC)c2ccccc2)ccc1O (configuration not stated)	ALR H2O2 inh 100
COc1cc(C2OCC3C(c4ccc(OC5OC(CO)C(O)C(O)C5O)c(OC)c4)OCC23)ccc1O (configuration not stated)	ALR H2O2 inh 95
CCCOc1ccc(CNC(=S)N/N=C/c2ccc([N+](=O)[O-])cc2)cc1	PHOSPHO1 block 80
Cc1cccc(N2CCN(C(=O)Cn3sc4nc(C)cc(C)c4c3=O)CC2C)c1 (configuration not stated)	ALR H2O2 inh 95.4, A3G deaminase 53.1 (no result: rCAG RNA binder)
O=C(N[C@H](C(=O)N1CCC[C@H]1C(=O)NC1CCCC1)C1CCCCC1)C1CCCC1	none (no result: ALR H2O2 inh, aDG glyco act, A3G deaminase, PHOSPHO1 block, APOBEC3A inh)
O=c1ccc2cc(O)c(O)cc2o1	ALR H2O2 inh 96.2
COc1cccc(OC)c1C(=O)NC(=S)NNC(=O)[C@H]1C[C@@H]1c1ccccc1	none
CC(C)c1c(O)nc(SCC(=O)N2CCOCC2)[nH]c1=O	ALR H2O2 inh 96
O=C(CCc1nc(-c2ccccc2Cl)no1)NCc1ccco1	none (no result: ALR H2O2 inh)
COc1ccc(/C=N/Nc2nc3ccccc3[nH]2)c(OC)c1OC	ALR H2O2 inh 98
Cc1csc(SCC(=O)Nc2ccc(Cl)cn2)n1	ALR H2O2 inh 92.0
CCc1ccc(-n2c(Cn3nc(C(F)(F)F)cc3C)n[nH]c2=S)cc1	PHOSPHO1 block 89
Cc1cnc(=O)[nH]c1SCC(=O)c1ccc(F)cc1	ALR H2O2 inh 98.8
COc1cccc(N2CCN(c3ccc4nnc(CCC(=O)Nc5ccc(F)cc5)n4n3)CC2)c1	ALR H2O2 inh 80
CCCCCC(=O)NC1CCCCN(C)C1=O (configuration not stated)	none (no result: ALR H2O2 inh, aDG glyco act, A3G deaminase, PHOSPHO1 block, APOBEC3A inh)
CNC(=S)NNC(=O)c1sccc1OCc1cccc(C(F)(F)F)c1	PHOSPHO1 block 69
Cn1c(=O)oc2cc(S(=O)(=O)NCCCN3CCCC3=O)ccc21	none
CCc1cccc(NC(=O)CC2Oc3ccccc3NC2=O)c1 (configuration not stated)	none
COc1ccc(-c2oc3cc(OC)c(O)c(OC)c3c(=O)c2OC)cc1O	ALR H2O2 inh 100.0
COc1ccc(OC)c(S(=O)(=O)Nc2ccc(O)c3ccccc23)c1	aDG glyco act 3.2
COC(=O)C(Cc1ccccc1)NC(=O)CCc1c[nH]c2ccccc12 (configuration not stated)	none
CCOc1ccc(N2C(=O)CC(Sc3ncccn3)C2=O)cc1 (configuration not stated)	none
COC(=O)C1CN(Cc2ccccc2)CCS(=O)(=O)N1Cc1cn(Cc2ccc(C)cc2)nn1 (configuration not stated)	none (no result: ALR H2O2 inh, aDG glyco act, A3G deaminase, PHOSPHO1 block, APOBEC3A inh)
COc1ccccc1-n1ccnc(SCC(=O)NCc2ccccc2Cl)c1=O	none (no result: ALR H2O2 inh, PHOSPHO1 block)
CNC(=S)NNC(=O)c1sccc1OCc1ccc(C)cc1	PHOSPHO1 block 74
COC(=O)c1c(C(=O)OC)c(-c2ccc(F)cc2)n2c1CSC2	ALR H2O2 inh 99
Cc1ccc(C(=O)Nc2ccc(N3CCOCC3)nc2)cc1	none
Cc1ccc(S(=O)(=O)N2CCC(C(=O)Nc3ccccc3N3CCCC3)CC2)cc1	none (no result: ALR H2O2 inh, PHOSPHO1 block)
S=C1NC(c2ccccc2)N2C(=S)NC(c3ccccc3)N12 (configuration not stated)	ALR H2O2 inh 98.2
CCCCC1CCCOC(C(=O)NCCNCCO)(C(F)(F)F)C1 (configuration not stated)	none (no result: PHOSPHO1 block)
COc1ccc(-c2nn3c(COc4ccccc4)nnc3s2)cc1OC	none
Cc1nn(C)c(N)c1-c1ccccc1	none
Cc1c(O)ccc2c(CN3CCN(CCO)CC3)cc(=O)oc12	ALR H2O2 inh 90
Cc1ccccc1N/N=C1\CCCNC1=O	none
c1ccc(-c2nc3ccccc3nc2-c2ccc(CN3CCC4(CC3)CNc3ccccc34)cc2)cc1	none (no result: ALR H2O2 inh, aDG glyco act, A3G deaminase, PHOSPHO1 block, APOBEC3A inh)
Cc1ccc(CSc2nn3c(=O)c(C)nnc3s2)cc1	none

Screens as filed in PubChem BioAssay.
